PGC1a acetyl inh: inhibitors of PGC1a acetylation signal, primary screen, cell-based, U2OS, AlphaScreen, inhibitor mode; AlphaScreen anti-acetyl-lysine; with virally co-expressed GCN5 acetyltransferase; inhibition, % at 15.6 µM; 350,000 compounds, 0.17% hits; AID 651687, 2012;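 active = every replicate shows inhibition of at least 40%; inconclusive = mean inhibition at least 40% but some replicate below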;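 note: 0% = neutral control wells and 100% = positive control wells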
EWS-Fli block: EWS/Fli-driven NR0B1 reporter inhibitors, primary screen, A673 cells, NR0B1 luciferase, luminescence, MLPCN library; inhibition, % at 12.6 µM; 350,000 compounds, 0.67% hits; viability-normalised;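 active = mean inhibition of at least 50% after viability correction, with every replicate also passing that limit; inconclusive = mean reaches 50% but only one of two replicates passes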;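 note: firefly luciferase signal divided by Alamar Blue viability fluorescence both relative to DMSO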
PAX8 inh HTS: inhibitors of PAX8-driven TPO luciferase reporter, primary screen, RMG-I cells, single concentration; SteadyGlo, 24 h; inhibition, % at 12.6 µM; 360,000 compounds, 1.2% hits;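 active = mean replicate inhibition at least 60% with every replicate also reaching 60%; inconclusive = only one of the two criteria is met; inactive = mean below 60% and not all replicates reaching 60%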;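 note: luciferase light reporting Pax8 driven TPO promoter activity; plate controls were median of neutral control wells for no effect and mitoxantrone controls for full effect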
Ecoli rRNA inh: reduced GFP signal of wild-type E. coli, primary screen, bacterial rRNA inhibitor project, GFP/RFP fluorescence, OD600, single point; E. coli WT GFP vs humanized-ribosome RFP mutants, 24 h; hits give low values; DMSO median 0, no signal -100; 350,000 compounds, 1.6% hits; GFP signal change (wild-type ribosome), % (no concentration beside the values); AID 720706, 2013;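 active = significant combined selectivity score with lowered wild-type GFP, culture density cut under 30%, mutant RFP and density less affected; inactive = any of these conditions unmet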
SIRT5 block: SIRT5 desuccinylase inhibitors, primary screen, biochemical, fluorescence imaging, single point, set 5; 330,000 compounds, 1.1% hits; AID 652115, 2013; Purified SirT5, succinyl-peptide AMC, trypsin-coupled fluorescence; inhibition, % at 15 µM; in the data active = inhibition above about 15%; inconclusive = no clear call, values can overlap the other calls
Target sequence (Q9NXA8 whole entry, looked up): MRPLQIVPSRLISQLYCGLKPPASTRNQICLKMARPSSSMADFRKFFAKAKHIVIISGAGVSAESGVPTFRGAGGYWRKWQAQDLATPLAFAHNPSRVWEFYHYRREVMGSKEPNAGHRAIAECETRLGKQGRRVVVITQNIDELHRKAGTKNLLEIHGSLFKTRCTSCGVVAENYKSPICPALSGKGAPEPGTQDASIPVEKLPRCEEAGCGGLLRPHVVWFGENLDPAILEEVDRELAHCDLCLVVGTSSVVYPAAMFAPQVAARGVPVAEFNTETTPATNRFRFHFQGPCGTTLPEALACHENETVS
LGR2 inh: inhibitors of bursicon-induced LGR2 CRE-luciferase signal, primary screen, cell-based, HEK293, CRE-luciferase reporter, bursicon stimulation; AID 720647, 2013; inhibition, % at 9.99 µM; bursicon-stimulated, 4 h; 380,000 compounds, 0.35% hits;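 active = drop in luminescence signal, shown as inhibition above about 50% in the replicate tests, limit read from the data, passing the limit was not always enough; inconclusive = probably only some replicates passing the limit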;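 note: agonist challenge used bursicon conditioned medium at about half maximal strength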
An asterisk follows results filed as active; ? = inconclusive; . = no result shown; ! = not confirmed by another sample. Rows were chosen to be rich in hits. Some 3.4% of all compounds tested hit in one or more screens of this group.

SMILES	PGC1a acetyl inh	EWS-Fli block	PAX8 inh HTS	Ecoli rRNA inh	SIRT5 block	LGR2 inh
CC(C)CC#Cc1ccc([C@H]2[C@H](CO)N3C(=O)CN(C(=O)Nc4ccc(F)cc4)C[C@@H]23)cc1	-7	4	.	-17	-1	-5
C[C@H](NC(=O)[C@@H]1[C@@H](CO)[C@@H]2Cn3c(ccc(-c4ccccc4F)c3=O)[C@H]1N2C)c1ccccc1	.	-1	.	0	-5	-9
COc1cc2c(cc1OC)C(C)N(C(=O)c1sc(-c3cnccn3)nc1C)CC2 (stereo not given)	.	6	2	-34*	0	-5
CC(C)CC#Cc1ccc([C@@H]2[C@@H](CO)N3C(=O)CN(S(C)(=O)=O)C[C@H]23)cc1	.	.	.	3	.	.
N/C(=N\OC(=O)Cc1ccc(Cl)cc1)c1ccncc1	17	-5	-12	-22*	4	-9
Cc1ccc(NCc2nnc(SCC(=O)c3ccc4c(c3)OCCO4)o2)c(C)c1	10	10	.	-36*	7	7
O=S(=O)(NCc1cc(-c2ccccc2)no1)c1ccccc1	-11	-20	8	-23*	-2	5
O=C(COC(=O)CC1CC2CCC1C2)NCc1ccc(Cl)cc1 (stereo not given)	-7	9	-25	-21	.	12
CO[C@H]1CN(C)C(=O)c2ccc(NC(=O)c3ccccc3F)cc2OC[C@H](C)N(CC2CC2)C[C@@H]1C	-12	-4	.	-2	1	-1
Cc1ccc(S(=O)(=O)N(C)C[C@@H]2Oc3ccc(NC(=O)Nc4ccc(C(F)(F)F)cc4)cc3CC(=O)N([C@@H](C)CO)C[C@H]2C)cc1	7	-1	49	5	12	24
CCOC(=O)c1c(C)oc2ccc(NS(=O)(=O)c3cccs3)cc12	10	-1	.	-30*	-5	0
CCC(=O)Nc1ccc2c(c1)C(=O)N(C)C[C@@H](OC)[C@H](C)CN(CC1CC1)[C@@H](C)CO2	1	-8	-5	4	-7	18
C[C@@H]1CN([C@H](C)CO)C(=O)c2cc(NC(=O)Cn3cnnn3)ccc2O[C@H]1CN(C)C(=O)Nc1ccc2c(c1)OCO2	-6	-2	.	3	1	4
CCCC#Cc1ccc([C@H]2[C@H](CO)N3CCCCN(CC4CC4)C[C@@H]23)cc1	-12	3	-7	.	-3	.
O=C(C[C@H]1C[C@H]2c3cc(NC(=O)NC4CCCC4)ccc3O[C@H]2[C@@H](CO)O1)NCc1ccccn1	7	-13	-25	0	-1	-3
CC(=O)N1CC(=O)N2[C@H](C1)[C@H](c1ccc(-c3ccc(C#N)cc3)cc1)[C@@H]2CO	.	.	.	3	.	.
C[C@@H]1CCCCO[C@H](CN(C)Cc2ccc(C(=O)O)cc2)[C@H](C)CN([C@H](C)CO)C(=O)c2cc(NC(=O)Nc3ccc(C(F)(F)F)cc3)ccc2O1	11	-5	-4	-2	-3	32
O=C(C#Cc1ccccc1)c1ccccc1	-29	70*	46	-61	-4	33
N/C(=N\OC(=O)c1ccccc1Cl)c1ccncc1	.	-52	-90	-9	2	-15
C=C1[C@@H](O)[C@H](Cc2ccccc2)N(Cc2ccccc2Br)S1(=O)=O	.	9	39	-23*	.	47
Cc1noc(C)c1S(=O)(=O)N(C)C[C@H]1Oc2c(NS(=O)(=O)c3ccc(F)cc3)cccc2C(=O)N([C@@H](C)CO)C[C@H]1C	-1	-1	.	2	.	-6
O=S(=O)(c1ccc(F)cc1)N1CCCCN2[C@@H](CO)[C@@H](c3ccc(-c4ccccc4F)cc3)[C@@H]2C1	-20	0	5	.	16*	.
COc1ccc(CNC(=O)Cn2nc(C(F)(F)F)c(Br)c2C)cc1	.	14	7	5	-10	10
C#CC[N+](C)(C)CCCCCCCC	.	7	1	2	-4	1
Cc1noc(C)c1NC(=O)Nc1cccc2c1O[C@@H](CN(C)C(=O)Nc1ccc(F)cc1)[C@@H](C)CN([C@@H](C)CO)C2=O	7	-9	.	-4	.	-13
SMILES	PGC1a acetyl inh	EWS-Fli block	PAX8 inh HTS	Ecoli rRNA inh	SIRT5 block	LGR2 inh
Cc1ccc(NC(=O)c2ccc3c(c2)CCN3S(C)(=O)=O)cc1	.	-68	-60	-12	20*	-66
C[C@@H]1CN([C@H](C)CO)C(=O)Cc2cc(NC(=O)CCCN(C)C)ccc2O[C@@H]1CN(C)Cc1ccc(-c2ccccc2)cc1	0	12	16	-60	99*	.
COc1ccc(OCc2cccc(C(=O)Nc3cc(C)on3)c2)cc1	-4	.	96*	.	.	.
Cn1nnnc1Sc1ncnc2scc(-c3ccc(-c4ccccc4)cc3)c12	.	-5	77*	13	.	10
COCCNC(=O)c1cc2c(c(-c3cccc(-c4cccc(F)c4)c3)n1)[C@H](CCO)N(S(=O)C(C)(C)C)C2 (stereo not given in full)	-6	5	62*	-7	36*	8
C[C@H](CO)N1C[C@H](C)[C@@H](CN(C)S(=O)(=O)c2cccc(F)c2)OCc2ccccc2-c2ccccc2C1=O	16	1	11	4	.	16

Bioassay records as filed in PubChem BioAssay.
